About 2,000 (36%) of roughly 5,500 compounds were called active. Another 18% or so got no clear call; they are omitted. Cut-off read from the data, not from the text of the source: active = normalized growth mostly below about 0.91 (no sharp cut-off); inconclusive = no clear call, values can overlap the other calls; inactive = mostly above about 0.92. Some of the results follow.
Assay: chemical genetic growth profiling, strain panel (AID 1159580);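 note: tested at 20 µM; growth read once vehicle control cultures reached saturation at 30 °C; 1 = growth at the plate median or of vehicle wells; lower values mean less growth of the strain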
Conditions: growth OD

Measured: normalized growth

CC[C@@]1(O)C[C@H](O[C@H]2C[C@H](N(C)C)[C@H](O)[C@H](C)O2)c2c(cc3c(c2O)C(=O)c2c(O)cccc2C3=O)[C@H]1C(=O)OC
active: S. cerevisiae deletion strains, locus YKL085W, strain MDH1 (second series), active compounds read low 0.914 | S. cerevisiae deletion strains, locus YKL085W, strain MDH1, active compounds read low 0.914 | S. cerevisiae deletion strains, locus YKL160W, strain elf1, active compounds read low 0.873 | S. cerevisiae deletion strains, locus YKL190W, strain CNB1, active compounds read low 0.876 | S. cerevisiae deletion strains, locus YKR001C, strain vps1, active compounds read low 0.639 | S. cerevisiae deletion strains, locus YLL001W, strain dnm1, active compounds read low 0.869 | S. cerevisiae deletion strains, locus YLL026W, active compounds read low 0.908 | S. cerevisiae deletion strains, locus YLR027C, strain aat2, active compounds read low 0.877 | S. cerevisiae deletion strains, locus YLR039C, strain RIC1, active compounds read low 0.491 | S. cerevisiae deletion strains, locus YLR058C, strain SHM2, active compounds read low 0.89 | S. cerevisiae deletion strains, locus YLR102C, strain apc9, active compounds read low 0.901 | S. cerevisiae deletion strains, locus YLR221C, strain rsa3, active compounds read low 0.855 | S. cerevisiae deletion strains, locus YLR262C, strain YPT6 (second series), active compounds read low 0.649 | S. cerevisiae deletion strains, locus YLR262C, strain YPT6, active compounds read low 0.462 | S. cerevisiae deletion strains, locus YLR268W, strain sec22, active compounds read low 0.691 | S. cerevisiae deletion strains, locus YLR320W, strain mms22, active compounds read low 0.245 | S. cerevisiae deletion strains, locus YLR330W, strain CHS5, active compounds read low 0.873 | S. cerevisiae deletion strains, locus YLR342W, strain FKS1 (second series), active compounds read low 0.769 | S. cerevisiae deletion strains, locus YLR342W, strain FKS1, active compounds read low 0.862 | S. cerevisiae deletion strains, locus YLR370C, strain arc18, active compounds read low 0.899 | S. cerevisiae deletion strains, locus YLR371W, strain rom2, active compounds read low 0.846 | S. cerevisiae deletion strains, locus YLR418C, strain cdc73, active compounds read low 0.69 | S. cerevisiae deletion strains, locus YML032C, strain rad52, active compounds read low 0.241 | S. cerevisiae deletion strains, locus YML120C, strain ndi1, active compounds read low 0.912 | S. cerevisiae deletion strains, locus YML124C, strain tub3, active compounds read low 0.9 | S. cerevisiae deletion strains, locus YMR058W, strain fet3, active compounds read low 0.818 | S. cerevisiae deletion strains, locus YMR078C, strain ctf18, active compounds read low 0.724 | S. cerevisiae deletion strains, locus YMR129W, active compounds read low 0.921 | S. cerevisiae deletion strains, locus YMR205C, strain PFK2, active compounds read low 0.779 | S. cerevisiae deletion strains, locus YMR223W, strain ubp8, active compounds read low 0.838 | S. cerevisiae deletion strains, locus YMR231W, strain pep5, active compounds read low 0.918 | S. cerevisiae deletion strains, locus YNL067W, strain RPL9B, active compounds read low 0.824 | S. cerevisiae deletion strains, locus YNL071W, strain lat1, active compounds read low 0.815 | S. cerevisiae deletion strains, locus YNL209W, strain ssb2, active compounds read low 0.871 | S. cerevisiae deletion strains, locus YNL233W, strain BNI4, active compounds read low 0.861 | S. cerevisiae deletion strains, locus YNL248C, strain rpa49, active compounds read low 0.309 | S. cerevisiae deletion strains, locus YNL250W, strain rad50, active compounds read low 0.559 | S. cerevisiae deletion strains, locus YNL271C, strain bni1, active compounds read low 0.916 | S. cerevisiae deletion strains, locus YNL298W, strain CLA4, active compounds read low 0.898 | S. cerevisiae deletion strains, locus YNL307C, strain MCK1, active compounds read low 0.864 | S. cerevisiae deletion strains, locus YNL322C, strain KRE1, active compounds read low 0.893 | S. cerevisiae deletion strains, locus YNR052C, strain pop2, active compounds read low 0.65 | S. cerevisiae deletion strains, locus YOL006C, strain TOP1, active compounds read low 0.198 | S. cerevisiae deletion strains, locus YOL147C, strain pex11, active compounds read low 0.837 | S. cerevisiae deletion strains, locus YOR069W, strain VPS5, active compounds read low 0.895 | S. cerevisiae deletion strains, locus YOR070C, strain gyp1, active compounds read low 0.898 | S. cerevisiae deletion strains, locus YOR083W, strain WHI5, active compounds read low 0.81 | S. cerevisiae deletion strains, locus YOR106W, strain vam3, active compounds read low 0.672 | S. cerevisiae deletion strains, locus YOR136W, strain idh2, active compounds read low 0.894 | S. cerevisiae deletion strains, locus YOR144C, strain elg1, active compounds read low 0.857 | S. cerevisiae deletion strains, locus YOR184W, strain ser1, active compounds read low 0.591 | S. cerevisiae deletion strains, locus YOR265W, strain rbl2, active compounds read low 0.917 | S. cerevisiae deletion strains, locus YOR270C, strain vph1, active compounds read low 0.39 | S. cerevisiae deletion strains, locus YOR316C, strain cot1, active compounds read low 0.915 | S. cerevisiae deletion strains, locus YPL051W, strain arl3, active compounds read low 0.785 | S. cerevisiae deletion strains, locus YPL055C, strain LGE1, active compounds read low 0.744 | S. cerevisiae deletion strains, locus YPL240C, strain hsp82, active compounds read low 0.92 | S. cerevisiae deletion strains, locus YPL241C, strain CIN2, active compounds read low 0.929 | S. cerevisiae deletion strains, locus YPR119W, strain clb2, active compounds read low 0.901 | S. cerevisiae deletion strains, locus YPR163C, strain tif3, active compounds read low 0.783 | S. cerevisiae deletion strains, locus YPR167C, strain met16, active compounds read low 0.882 | S. cerevisiae deletion strains, strain wtn01, active compounds read low 0.759 | S. cerevisiae strains, strain wild type, active compounds read low 0.841
inactive: S. cerevisiae deletion strains, locus YKL068W, active compounds read low 0.965 | S. cerevisiae deletion strains, locus YKR026C, strain gcn3, active compounds read low 0.945 | S. cerevisiae deletion strains, locus YKR091W, strain srl3, active compounds read low 0.945 | S. cerevisiae deletion strains, locus YLL041C, strain sdh2, active compounds read low 0.944 | S. cerevisiae deletion strains, locus YLR113W, strain HOG1, active compounds read low 1.02 | S. cerevisiae deletion strains, locus YLR258W, strain gsy2, active compounds read low 0.929 | S. cerevisiae deletion strains, locus YLR357W, strain rsc2, active compounds read low 0.939 | S. cerevisiae deletion strains, locus YLR384C, strain iki3, active compounds read low 0.93 | S. cerevisiae deletion strains, locus YML016C, strain PPZ1, active compounds read low 0.929 | S. cerevisiae deletion strains, locus YMR125W, strain sto1, active compounds read low 1.05 | S. cerevisiae deletion strains, locus YMR263W, strain SAP30, active compounds read low 0.92 | S. cerevisiae deletion strains, locus YMR307W, strain GAS1, active compounds read low 0.601 | S. cerevisiae deletion strains, locus YNL153C, strain GIM3, active compounds read low 0.94 | S. cerevisiae deletion strains, locus YNL183C, strain NPR1, active compounds read low 0.926 | S. cerevisiae deletion strains, locus YNL322C, strain KRE1 (second series), active compounds read low 0.922 | S. cerevisiae deletion strains, locus YNR049C, strain mso1, active compounds read low 0.946 | S. cerevisiae deletion strains, locus YOL012C, strain htz1 0.351 | S. cerevisiae deletion strains, locus YOR001W, strain rrp6, active compounds read low 0.934 | S. cerevisiae deletion strains, locus YOR061W, strain CKA2, active compounds read low 0.89 | S. cerevisiae deletion strains, locus YOR080W, strain dia2, active compounds read low 0.97 | S. cerevisiae deletion strains, locus YOR231W, strain MKK1, active compounds read low 0.994 | S. cerevisiae deletion strains, locus YOR290C, strain snf2, active compounds read low 0.932 | S. cerevisiae deletion strains, locus YPL078C, strain atp4, active compounds read low 0.961 | S. cerevisiae deletion strains, locus YPL106C, strain sse1, active compounds read low 1.04 | S. cerevisiae deletion strains, locus YPL256C, strain CLN2, active compounds read low 0.963 | S. cerevisiae deletion strains, locus YPR141C, strain kar3, active compounds read low 0.935
